Bioassay records from PubChem BioAssay.
Gli-Sufu antag: Gli-Sufu pathway antagonists, primary screen, luciferase luminescence, Sufu-KO-LIGHT cells, uHTS; Sufu-KO-LIGHT fibroblasts, Gli luciferase reporter luminescence; hit rate 0.74% among 340,000; inhibition, % at 5 µM;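 active means inhibition above about 55%, limit read from the data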
Jurkat NFkB inh: inhibitors of induced NF-kB luciferase reporter, primary screen, TCR NF-kB activation inhibitor project, cell-based, luminescence, uHTS | hit rate 0.53% among 330,000 | AID 435003, 2010 | Jurkat, PMA/ionomycin-induced NF-kB luciferase reporter | inhibition, % at 4 µM; in the data active means inhibition above about 50%
697 NFkB inh: inhibitors of PMA/ionomycin-induced NF-kB reporter, 697 cells, primary screen, B-cell NF-kB inhibitor project, cell-based, luminescence, uHTS; 697 B-cell NF-kB luciferase reporter, 16 h; inhibition, % at 4 µM; hit rate 0.33% among 330,000; AID 435022, 2010; in the data active means inhibition above about 35%
Shn3 3UTR inh: reduction of Shn3 3'UTR firefly luciferase signal, primary screen, Schnurri-3 inhibitor project, cell-based, Clone20 osteoblasts, set 2 | Clone20 osteoblast Shn3 3'UTR firefly luciferase, 24 h | inhibition, % at 12.5 µM | hit rate 0.52% among 360,000;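 active means mean inhibition of at least 75% with every replicate also reaching 75%; inconclusive means mean inhibition at least 75% but some replicate below; inactive means mean inhibition below 75%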
EBV LMP1 NFkB: EBV LMP1-driven NF-kappaB luciferase reporter inhibitors, primary screen, cell-based, luminescence, single point. LMP1-induced NF-kappaB luciferase reporter cells. inhibition, % at 12.5 µM. hit rate 0.69% among 350,000. AID 504558, 2011; in the data active means inhibition above about 41%; inconclusive means no clear call, values can overlap the other calls
TRPM1 prom inh: inhibitors of MITF-dependent TRPM1 promoter reporter, primary screen, cell-based, SK-MEL-5, single point, luciferase | hit rate 0.83% among 330,000 | inhibition, % at 12.5 µM | SK-MEL-5 TRPM1 promoter luciferase, 24 h | AID 488899, 2010;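 active means mean inhibition across replicates of 60% or more, whatever share of single replicates reaches that level; inconclusive means some that reach 60%, reason not given; inactive means mean inhibition across replicates below 60%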
Of the large screens only hits and unclear results are named; the others gave an inactive call. Rows were chosen to be rich in hits. Some 2.3% of all compounds tested hit in one or more screens of this group.

O=C1CCC2c3ccc4ccccc4c3CCN12 (configuration not stated)	none
C=C1C(=O)[C@@]23[C@H](O)C[C@@H]4C(C)(C)CC[C@H](O)[C@]4(C)[C@@H]2C[C@H](O)[C@@H]1[C@H]3O	Shn3 3UTR inh 96.7
CN(C)c1cccc(C(=O)N/N=C/c2ccccc2F)c1	EBV LMP1 NFkB 44
COC(=O)c1ccc(CSc2nc(-c3ccco3)cc(C(F)(F)F)n2)o1	none
COC(=O)c1[nH]c2ccc(C)cc2c1NC(=O)NC1CCCCC1	EBV LMP1 NFkB 73
CCN1CCS/C1=C/C=C/C1=[N+](CC)CCS1	Gli-Sufu antag 82 (no result: Jurkat NFkB inh, 697 NFkB inh)
CCOC(=O)C1C(=O)C=C(c2ccc(C)cc2)CC1c1ccco1 (configuration not stated)	EBV LMP1 NFkB 47.7
Cc1ccc(-n2nnc3c(=O)n(CC(=O)NCc4ccco4)cnc32)cc1	none (no result: TRPM1 prom inh)
COc1cccc(C(=O)O/N=C(\N)c2ccccn2)c1	EBV LMP1 NFkB 68, TRPM1 prom inh 84
CCCCC[C@H](O)/C=C/C1C(=O)C=C[C@H]1C/C=C\CCCC(=O)OC (some centres not stated)	TRPM1 prom inh 64 (no result: Jurkat NFkB inh, 697 NFkB inh)
CCN1CCN(C(c2cccs2)C(C)NC(=S)NC2CCCCC2)CC1 (configuration not stated)	none
Cc1ccc(/C=C2\CCOC2=O)cc1	none
CC(C)(Oc1ccc(CCNC(=O)c2ccc(-c3ccc(Cl)cc3)o2)cc1)C(=O)O	none
O=C(C=P(c1ccccc1)(c1ccccc1)c1ccccc1)c1ccccc1-c1ccccc1C(=O)C=P(c1ccccc1)(c1ccccc1)c1ccccc1	Gli-Sufu antag 86, TRPM1 prom inh 82 (no result: Jurkat NFkB inh, 697 NFkB inh)
S=C1NC2=C(CCCC2=C2SCCCS2)C(c2ccccc2)N1 (configuration not stated)	none
CC(=O)C(C(C)=O)c1c(Cl)c(O)c(O)c2c(C(=O)c3ccccc3)coc12	Shn3 3UTR inh 89
O=[N+]([O-])c1ccc(O)c(/C=N/Nc2nn[nH]n2)c1	none
CS(=O)(=O)Nc1ccccc1C(=O)NCC1(N2CCCCC2)CCCCC1	EBV LMP1 NFkB 46.7
COc1ccc(-c2noc3c2-c2nc(-c4ccc(Br)cc4)sc2CC3)cc1	none
CCCCc1c(C)nc2nc(SCc3ccc(Cl)cc3)[nH]n2c1=O	none (no result: Jurkat NFkB inh, 697 NFkB inh)
COc1ccc(CNC(=O)c2nc(S(=O)(=O)Cc3ccccc3)ncc2Cl)cc1	Shn3 3UTR inh 92, TRPM1 prom inh 67
O=C(CCN1C(=O)COc2ccccc21)NCCCN1CCCC1	none
C(=C\c1sc(Nc2ccccc2)n[n+]1-c1ccccc1)/c1ccccc1	TRPM1 prom inh 79 (no result: Jurkat NFkB inh, 697 NFkB inh)
COC(=O)c1ccc(CNC(=O)/C=C/[C@H]2O[C@@H](n3cc(C)c(=O)[nH]c3=O)C[C@@H]2O)cc1	none (no result: Gli-Sufu antag, Jurkat NFkB inh, 697 NFkB inh, EBV LMP1 NFkB, TRPM1 prom inh)
Cc1noc(C)c1C(=O)Nc1cc(Cl)ccc1N1CCOCC1	none
CC(=O)Nc1ccc(Sc2ccc([N+](=O)[O-])o2)cc1	Shn3 3UTR inh 99, TRPM1 prom inh 95 (no result: Jurkat NFkB inh, 697 NFkB inh)
Nc1cccc2nsnc12	none
COc1cc(N)c(Cc2nccc3cc(OC)c(OC)cc23)cc1OC	none
COc1ccc2c(c1OC)C(=O)N(c1cccc(C)c1)C2	none
CCc1cc[n+](C2=C([O-])c3ccccc3C(=O)/C2=N\S(=O)(=O)c2cccs2)cc1	TRPM1 prom inh 97
O=c1oc(-c2cccs2)nc2sc3c(c12)CCCC3	none
O=C1C(=O)c2ccccc2C([O-])=C1[n+]1ccccc1	none
CCCNC(=O)Nc1nc2ccccc2s1	none
O=C(Nc1nc(-c2ccc3ccccc3c2)cs1)C1CCN(S(=O)(=O)c2cccs2)CC1	none
CCN(CC)C(=O)[C@H]1C[C@H](CC(=O)NC/C=C(\C)CCC=C(C)C)C(=O)N2CCc3c([nH]c4cc(CCC(=O)N(C)C)ccc34)[C@]12C	Shn3 3UTR inh 90 (no result: Jurkat NFkB inh)
C#CCN(C[C@@H]1[C@@H](OC(=O)NCC2CCCCC2)[C@@H](OC(=O)NCC2CCCCC2)Cn2c(=O)ccc(=O)n21)S(=O)(=O)c1ccc(C)cc1	Shn3 3UTR inh 99, EBV LMP1 NFkB 90 (no result: Gli-Sufu antag, Jurkat NFkB inh, 697 NFkB inh, TRPM1 prom inh)
CC(OC(=O)c1ccc([N+](=O)[O-])s1)C(=O)NC1CCCCC1C (configuration not stated)	TRPM1 prom inh 78
S=C(Nc1ccc2nccnc2c1)N1CCCC1	none
O=C(Nc1ccc(OCC(F)(F)C(F)F)c(C(F)(F)F)c1)c1ccccc1O	TRPM1 prom inh 63
Cn1ccnc1SCC(=O)Nc1cc(C(F)(F)F)ccc1N1CCOCC1	none
COc1ccc(CCNC(=O)CN2C(=O)NC3(CCOc4ccccc43)C2=O)cc1 (configuration not stated)	none
Cc1ccc(-n2cc(CNCCCn3ccnc3C)c(-c3ccc(F)cc3)n2)cc1	TRPM1 prom inh 72
O=C(Nc1nc2ccccc2[nH]1)c1ccccc1F	EBV LMP1 NFkB 77, TRPM1 prom inh 87
O=C(C1CC(=O)N(c2ccc3c(c2)OCCO3)C1)N1CCN(Cc2ccccc2F)CC1 (configuration not stated)	EBV LMP1 NFkB 70
Cc1ccc(NC(=O)OCC(F)(F)C(F)F)cc1NC(=O)OCC(F)(F)C(F)F	none
Cc1ccccc1NC(=O)COC(=O)[C@@H]1CCCN1C(=O)c1cccs1	none
COC(=O)C1=C(C(C)=O)C(c2ccc(C(=O)OC)cc2)n2nnnc2N1 (configuration not stated)	none
Cc1ccccc1NC(=O)Cc1nc(COC(=O)c2ccc(S(C)(=O)=O)c([N+](=O)[O-])c2)cs1	Shn3 3UTR inh inconclusive, TRPM1 prom inh 73
O=C(NCc1ccccc1)c1nc(S(=O)(=O)Cc2ccccc2)ncc1Cl	Shn3 3UTR inh 94
Cc1cc(C)nc(SCc2ccc(C(=O)N/N=C/c3cccc(O)c3O)cc2)n1	Gli-Sufu antag 84, EBV LMP1 NFkB 52
Cc1ccc(C(C)C)c(OCc2nn(CC(=O)c3ccc(OC(F)F)cc3)c3[n+]2CCCCC3)c1	TRPM1 prom inh 102.3
COc1ccccc1Cc1c(-c2ccco2)nc2c(C)cc(Br)cn12	Shn3 3UTR inh 94 (no result: Gli-Sufu antag, Jurkat NFkB inh, 697 NFkB inh, EBV LMP1 NFkB, TRPM1 prom inh)
CCOC(=O)CNC(=S)SC	none
COc1ccccc1C=NNC(=O)NN=Cc1ccccc1OC	none (no result: Jurkat NFkB inh, 697 NFkB inh)
CC(=O)Cc1nsc(NC(=O)c2ccc(-c3ccccc3Cl)o2)n1	none
Nc1nc(NC2CCCCC2)nc(NCCO)c1[N+](=O)[O-]	none (no result: Gli-Sufu antag)
CN(CCOCCOc1ccc2ccccc2c1)Cc1ccccc1	none
Cc1ccc(N(C)S(=O)(=O)c2cc(-c3cnc(C4CC4)o3)ccc2C)cc1	none
